Among the data in PubChem BioAssay AID1004 (SRMLSC, 2008) are viability values, retold here.

Molecules are shown by their SMILES. Active and inactive are the calls of the source.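 Rule for the calls: active = viability at 10 µM of 29.74% or lower, 3 SD below the compound median; inactive = the rest.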

A short description of the experiment: viability of HCT116 lacking mutant beta-catenin – cell-based, DP diverse set, validation, pilot screen (AID 1004). The following applies: HCT116 (mutant beta-catenin deleted) viability, CellTiter-Glo, 60 h; at 10 µM; hits give low values. In general terms: ATP-based viability assays read luminescence as a measure of living cells.
As a reminder, the viability is a read-out of living cells in per cent, often relative to untreated cells. As to `C[C@]12CCC(=O)C=C1CC[C@@H]1[C@@H]2[C@@H](O)C[C@@]2(C)[C@H]1CC[C@]2(O)C(=O)CO`, the viability was 98.9% (inactive).
To `O=C(O)c1ccccc1O` belongs 103% (inactive); to `O=c1[nH]c(=O)n(C2CCCO2)cc1F` (centres undefined), 94.9% (inactive).
To `C[C@@H]1CC[C@]2(C(=O)O)CC[C@]3(C)C(=CCC4[C@@]5(C)C[C@@H](O)[C@H](O)[C@@](C)(CO)C5CC[C@]43C)C2[C@H]1C` (some centres undefined) belongs 100% (inactive); to `COc1cccc2c1C(=O)c1c(O)c3c(c(O)c1C2=O)C[C@@](O)(C(=O)CO)C[C@@H]3OC1C[C@@H](N)[C@H](O)[C@H](C)O1` (some centres undefined), 27.4% (active); to `COc1ccc(/C=C/c2cc(OC)cc(=O)o2)cc1`, 103% (inactive).
For `C[C@H](CCC(=O)O)[C@H]1CC[C@H]2[C@@H]3CC[C@@H]4C[C@H](O)CC[C@]4(C)[C@H]3CC[C@]12C`, the viability is 102% (inactive).
As to `Nc1nc2ncc(CNc3ccc(C(=O)NC(CCC(=O)O)C(=O)O)cc3)nc2c(=O)[nH]1` (centres undefined), the viability was 95.3% (inactive).
For the molecule `NS(=O)(=O)c1cc(C(=O)O)c(NCc2ccco2)cc1Cl`, the viability was 96.3% (inactive).
On to `COc1cc2c(c(OC)c1OC)-c1ccc(OC)c(=O)cc1[C@@H](NC(C)=O)CC2`, for which the viability was 39.6% (inactive).
In the case of `CN1C2CCC1CC(OC(=O)C(CO)c1ccccc1)C2` (centres undefined), the viability is 97.1% (inactive).
To `C=CC1(C)CC(=O)C2(O)C(C)(O1)C(OC(C)=O)C(O)C1C(C)(C)CCC(O)C12C` (centres undefined) belongs 86% (inactive).
Consider `NC(=O)c1cccc(N)c1`, for which the viability is 108% (inactive).
Then `CC(C)CC(=O)N[C@H](C(=O)N[C@H](C(=O)N[C@@H](CC(C)C)[C@@H](O)CC(=O)N[C@@H](C)C(=O)N[C@@H](CC(C)C)[C@@H](O)CC(=O)O)C(C)C)C(C)C`, with 100% (inactive).
